PubChem BioAssay (NCI)
The panel holds about 83,000 compounds, 20% with a hit somewhere; the sample as a whole holds those more often.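 Negative percent growth values reflect cell death: -40 means 40% of the cells present at the start died, and -100 means all died.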 Unmarked numbers belong to inactive results. Active and inactive are the calls of the source. Rule for the calls: active = growth percent below 10; inactive = the rest.

Assays:
Assay in all cases: NCI-60 one-dose screen, 48 h (100 = growth as untreated, 0 = no growth, -100 = all killed)
Settings in all cases: 10 µM unless noted
DU-145 prostate = test system: DU-145 prostate
K-562 leukemia = test system: K-562 leukemia
MALME-3M melanoma = test system: MALME-3M melanoma
MDA-MB-231 breast = test system: MDA-MB-231 breast
RXF 393 renal = test system: RXF 393 renal
SF-268 CNS = test system: SF-268 CNS
SF-295 CNS = test system: SF-295 CNS
SF-539 CNS = test system: SF-539 CNS
UACC-257 melanoma = test system: UACC-257 melanoma
M14 melanoma = test system: M14 melanoma
HCT-15 colon = test system: HCT-15 colon
HT29 colon = test system: HT29 colon
SNB-75 CNS = test system: SNB-75 CNS
SNB-19 CNS = test system: SNB-19 CNS
PC-3 prostate = test system: PC-3 prostate
SK-MEL-5 melanoma = test system: SK-MEL-5 melanoma
UACC-62 melanoma = test system: UACC-62 melanoma
LOX IMVI melanoma = test system: LOX IMVI melanoma
SK-MEL-28 melanoma = test system: SK-MEL-28 melanoma
U251 CNS = test system: U251 CNS

| SMILES | growth (DU-145 prostate) | growth (K-562 leukemia) | growth (MALME-3M melanoma) | growth (MDA-MB-231 breast) | growth (RXF 393 renal) | growth (SF-268 CNS) | growth (SF-295 CNS) | growth (SF-539 CNS) | growth (UACC-257 melanoma) | growth (M14 melanoma) | growth (HCT-15 colon) | growth (HT29 colon) | growth (SNB-75 CNS) | growth (SNB-19 CNS) | growth (PC-3 prostate) | growth (SK-MEL-5 melanoma) | growth (UACC-62 melanoma) | growth (LOX IMVI melanoma) [%] | growth (SK-MEL-28 melanoma) | growth (U251 CNS) |
| --- | --- | --- | --- | --- | --- | --- | --- | --- | --- | --- | --- | --- | --- | --- | --- | --- | --- | --- | --- | --- |
| Fc1cc2c(cc1Cl)N(c1ncnc3ccc(-c4cnc5cnccn45)cc13)CC2 | 74.7% | 75.2% | 91.3% | 77.5% | 62% | 81% | 107% | 84.6% | 109% | 80.2% | 99.1% | 87.9% | 69.2% | 86.2% | 81.9% | 95.3% | 80.5% | 91 | 97.1% | – |
| CN(C)CC#Cc1ccc2ncc(C#N)c(Nc3ccc(F)c(Cl)c3)c2c1 | 22.4% | 51.4% | 45.1% | 56.1% | 32.4% | 59.2% | 65.4% | 62.4% | 76% | 40.5% | 32% | 66% | 48.1% | 76.4% | 40.5% | 51.4% | 42.9% | – | 69.4% | 63.8% |
| CC1Cc2ccccc2N1NC(=O)c1ccc(Cl)c(S(N)(=O)=O)c1 (configuration not stated) | 108% | 103% | 94.2% | 104% | 108% | 106% | 101% | 105% | 102% | 98.2% | 106% | 99.9% | 90.4% | 102% | 88% | 101% | 99.4% | 96.2 | 104% | – |
| Cc1ccc(/C=C2\Oc3ccc(O)c(O)c3C2=O)cc1 | 46.1% | 19.2% | 66.1% | 56.1% | 27.4% | 37.5% | 54% | 32.7% | 96.6% | 56.1% | 9.23% (active) | 87.8% | 32.5% | 37.9% | 43.3% | 47.3% | 45.3% | – | 53.6% | 20.2% |
| Cc1cc2nc3ccc(N=Nc4ccc(N(C)C)cc4)cc3n(-c3ccccc3)c-2cc1=N | -98.2% (active) | 17.9% | -92.7% (active) | -27.9% (active) | -87.8% (active) | -78.1% (active) | -89.4% (active) | -89.4% (active) | -95.7% (active) | -78.4% (active) | -77.2% (active) | -67% (active) | -84% (active) | -93.7% (active) | -72.3% (active) | -95.3% (active) | -76.7% (active) | – | -96.6% (active) | -69.4% (active) |
| CC1=NN(c2ccc(S(=O)(=O)O)cc2)C(=O)C1N=Nc1ccc(-c2ccc(N=Nc3ccc(OS(=O)(=O)c4ccc(C)cc4)cc3)c(S(=O)(=O)O)c2)cc1 (configuration not stated) | 107% | 94.4% | 108% | 97.1% | 61.7% | 100% | 77.5% | 85.1% | 104% | 103% | 82.8% | 93.3% | 78.8% | 104% | 86.3% | 104% | 92% | 69.4 | 103% | – |
| O=C1CCC(C(=O)NCCNCCNC(=O)C2CCC(=O)N2)N1 (configuration not stated) | 109% | 101% | 105% | 121% | 101% | 100% | 100% | 102% | 93% | 96.5% | 99.8% | 89.8% | 101% | 98.3% | 78.5% | 91.3% | 99.4% | 96.5 | 112% | – |
| CCOC(=O)C1=C(N)Oc2c(sc3c(C)cccc23)C1c1ccc(F)cc1 (configuration not stated) | 12.1% | 4.54% (active) | 52.7% | 27.8% | -7.13% (active) | 38.2% | 0.881% (active) | -1.53% (active) | 59.2% | 10.6% | 6.3% (active) | 2.47% (active) | -4.15% (active) | 26.3% | 12% | 16.3% | 17.4% | 14 | 56.8% | – |
